Test results reported in ChEMBL document CHEMBL4513216, “Probing the Open Global Health Chemical Diversity Library for Multistage-Active Starting Points for Next-Generation Antimalarials” (ACS Infect Dis, 2020).
Among all 69,000 compounds or so, about 8,600 (12%) showed an effect of 50% or more. What follows is part of a selection rich in strong results, with near analogues and random picks from the rest.

test system: Plasmodium berghei; experiment: Screen against P. berghei liver stage (PbLuc), transformed with Luciferase, at 10uM; format: functional, HepG2; details: tested at 10 uM

Structure (SMILES)	INHIBITION [%]
CC(C)=CCN1CC2(CCN(Cc3ncc[nH]3)CC2)CC1=O	4.82
O=S(=O)(NCC1COCc2c(-c3ccncc3)nnn2C1)C1CC1 (stereo not drawn)	18.3
CC(C)(O)CCc1cccc(C(=O)NCc2cnn3cccnc23)c1	54.5
O=C(c1ccoc1)N1C[C@@H]2OCCN(c3ncccn3)[C@@H]2C1	-4.32
c1coc(COCc2ncn3c2CN(Cc2cccs2)CCC3)c1	56.7
c1ccc(-c2cc(CNCCCN3CCCCC3)c3nnnn3c2)cc1	-38.2
COc1cccc(CN(C)Cc2cccc(C#N)c2)c1OC	-3.19
CCOC(=O)Cn1ccc(O)c(Cc2ccc(Cl)cc2Cl)c1=O	1.95
CC(C)(C)OC(=O)NCCNC(=O)c1ccc(-c2ccco2)[nH]c1=O	7.12
CCS(=O)(=O)N(C)CC(=O)Nc1ccc(Br)cn1	6.81
NC(=O)CCC1CCCN(c2ccc3c(Cl)ccnc3c2F)C1 (stereo not drawn)	38
COc1cccc(OC2CN(C(=O)c3cc(CC(C)C)nn3C)C2)c1	79.2
CN(CC1(CO)CCCC1)[C@@H]1c2ccccc2C2(CCNCC2)[C@H]1O	2.18
CC(=O)Nc1nc(C(=O)NCc2ccc(N3CCCC3)nc2)cs1	13.3
O=C(c1ccccn1)N1C[C@H]2CCC[C@@]2(COCC2CCOCC2)C1	45.1
CCN1CCn2c(C)cnc2C12CCN(C(=O)N(C)C)CC2	-18.4
CC1CCN(C(=O)c2cccc(CN3CCOCC3)c2)CC1	8.41
CC(NC(=O)c1ccc(C#N)cn1)C1(N2CCOCC2)CCCC1 (stereo not drawn)	37.1
COc1ccc(CN(C)C(=O)Cc2c(C)nn(C)c2C)cc1F	73.6
CS(=O)(=O)N1CCc2[nH]nc(Cc3cccs3)c2C1	0.472
CN(C(=O)CC1=CCCCC1)C1CCCN(C2Cc3ccccc3C2)C1 (stereo not drawn)	28.3
CN1CC2(CCN(C(=O)C3CCC3)CC2)COc2ccccc2S1(=O)=O	20.4
Cc1nc(CN2CC[C@@H]3O[C@@H](C(=O)N4CCOCC4)C[C@@H]32)cs1	30.9
Cn1nc(C(=O)NCc2cccs2)c2c1CCS(=O)(=O)C2	23.4
CC(C)c1ccc(OCCNC(=O)N2CCS(=O)(=O)CC2)cc1	-12.21
Cc1nnc(C(C)N(C)Cc2c(C)nn(-c3ccccc3C)c2C)o1 (stereo not drawn)	59.2
O=C(NCc1cnc2n1CCN(CC1CCOCC1)C2)c1ccno1	50.3

Structure (SMILES)	INHIBITION [%]
Cc1ccc2c(n1)N(CCn1cccn1)CCN(S(C)(=O)=O)C2	-73.5
O=C(Cc1ccccc1)NCCNC(=O)c1scnc1Cl	46.2
Cn1cc(C(=O)N2CCCC(c3ncc[nH]3)C2)cn1 (stereo not drawn)	-24.9
Cc1noc(C)c1CNCC1CNc2ccnn2C1 (stereo not drawn)	39.3
Cc1cccc(NC(=O)C(C)Nc2cccc(CN3CCOC3=O)c2)c1 (stereo not drawn)	-18.15
CCN1CC(C(=O)NCCCc2nc(C)c(C)s2)CC1=O (stereo not drawn)	45.8
O=c1c(Cc2ccccc2)c(O)ccn1Cc1cccs1	-23.5
OCC1CCCN1c1cc(NCc2cccs2)ncn1 (stereo not drawn)	31.3
CSc1cc2c(cc1NC(=O)NCC1CCOC1)OCCO2 (stereo not drawn)	67.3
CNC(=O)c1ccc(C2CN(Cc3ccc(F)cc3)CCO2)nc1 (stereo not drawn)	2.55
COc1cccc(C(C(=O)O)N2CCC(Cn3cccn3)CC2)c1OC (stereo not drawn)	19.8
CCC(=O)c1cccc(S(=O)(=O)NC(C)C#N)c1 (stereo not drawn)	54.4
O=S(=O)(C1CC1)N1CC[C@H]2OCC[C@@]2(COc2ncccc2F)C1	-58.9
COc1cc(-c2cc(NC3CCCC3)nc3[nH]ccc23)nc(N)n1	42.1
Cc1c(C(C)NC2CCCC2)cnn1-c1ccc(F)cc1F (stereo not drawn)	31.9
CCN1CCC(CNS(=O)(=O)N2CCc3ccccc3C2)C1 (stereo not drawn)	45.4
CC(C)C(=O)NCCNC(=O)CCOc1cccc(F)c1	48.45
c1ccc(-c2nnc3n2CCN(c2nc(C4CC4)ns2)C3)cc1	-57.3
COc1ccc(C(C)NCc2c[nH]nc2C)cc1Br (stereo not drawn)	43.9
CCOCC(=O)N1CCc2c(CN(C)C)nn(C(C)C)c2C1	23.1
Cc1ccc(N2CC3(CCN(c4nccs4)C3)C2)nn1	58.5
Cc1cc(N2CCC3(CCCN(CCO)C3=O)C2)nc2cc(Cl)ccc12 (stereo not drawn)	16.1
CCCNC(=O)CNc1cc(C#N)ccc1OCC	60.5
CC(C)[C@H](NS(C)(=O)=O)C(=O)NCc1cc(-c2ccccc2)nn1C	20.4
CNC(=O)CN1CCC(OCC2CCCO2)CC1 (stereo not drawn)	32.9
Cc1cnn(CC2CCCN2CC(=O)Nc2cc(C)on2)c1 (stereo not drawn)	-23.9
